Data on 22 compounds can be found in article PMC5540273 (PLoS ONE, 2017).

SMILES strings stand for the structures.

Common to all, as to conditions: concentration: 1 μM, replicates: in singlicate; n = 1
In experiment [1] the test system is MAPKAPK5.
In experiment [2] the test system is MARK1.
For experiment [3], the system named is MARK2.
Experiment [4] has as its system MARK3.
For experiment [5], the system named is MARK4.
Experiment [6] has as its system MAST1.
The subject of experiment [7] is T1, MEK1.
T1 construct: gene MAP2K1

For experiment [8], the system named is T2, MEK2.
T2 construct: gene MAP2K2

For experiment [9], the system named is T3, MEK3.
T3 construct: gene MAP2K3

Experiment [10] deals with T4, MEK4.
T4 construct: gene MAP2K4
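Note: KINOMEscan kinase panel screen.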

Turning to `Cc1ccc(-c2ccc3occ(-c4ccc(S(C)=O)cc4)c3c2)nn1` (stereo not shown), the “%Inh” value is recorded as 0% in experiment [1]; 0% in experiment [2]; 14% in [3]; 16% in [4]; 4% in experiment [5]; 0% in experiment [6]. Besides, the “%Inh” value in [7] was 0%; in experiment [8] it was 4%; in experiment [9], 0%; in [10], 0%.
With `Nc1ncnc2scc(-c3ccc(NC(=O)Cc4cc(F)ccc4F)cc3)c12.O=C(O)C(F)(F)F` [SB-731254-M], the “%Inh” value in [1] turned out to be 10%; in experiment [2], 27%; in [3] it was 31%; in [4] it was 0%; in experiment [5] it was 6%; in [6], 21%. The “%Inh” value in experiment [7] was determined as 24%; in experiment [8], 19%; in experiment [9], 23%; in experiment [10], 18%.
For `Cc1ccc(NC(=O)c2ccc(Cl)c(Cl)c2)cc1-c1ccc(C(=O)Nc2ccncc2)cc1` [GSK1398460], the “%Inh” value in [1] turned out to be 0%; in experiment [2], 7%; in experiment [3], 0%; in experiment [4], 0%; in [5], 16%; in experiment [6], 0%. Also, the “%Inh” value in experiment [7], in [8], in experiment [9] and in experiment [10] was 0% each time.
Consider `Cc1cc(-c2c(-c3ccc(F)cc3)ncn2CCCN2CCOCC2)nc(N)n1` [SB-222517], for which the “%Inh” value was 0% in experiment [1]; 23% in experiment [2]; 0% in experiment [3]; 0% in experiment [4]; 32% in experiment [5]; 14% in experiment [6]. The “%Inh” value in experiment [7] came out at 21%; in experiment [8], 47%; in [9], 23%; in experiment [10], 26%.
Consider `Cl.N#CCc1ccc(Nc2nccc(Nc3ccc(Oc4ccccc4)cc3)n2)cc1` [GW639905], for which the “%Inh” value in experiment [1], in experiment [2], in experiment [3], in [4], in [5] and in experiment [6] was 0% each time. Besides, the “%Inh” value in [7] came to 2%; in [8] it was 12%; in experiment [9], 0%; in experiment [10] it was 22%.
For the compound `CCn1cnc2c(NCc3ccccc3)ncnc21` [SKF-96418], the “%Inh” value in experiment [1] was 0%; in experiment [2], 3%; in experiment [3] it was 0%; in experiment [4], 27%; in experiment [5], 14%; in [6], 67%. In addition, the “%Inh” value in experiment [7] stood at 20%; in experiment [8] it was 37%; in experiment [9], 40%; in experiment [10], 23%.
As for `CS(=O)(=O)c1cccc(CNc2nc(Nc3ccc4c(c3)CCC(=O)N4)ncc2C(F)(F)F)c1`, the “%Inh” value in experiment [1] came out at 0%; in experiment [2] it was 35%; in [3], 16%; in experiment [4], 56%; in experiment [5], 46%; in experiment [6] it was 0%. Also, the “%Inh” value was 0% in [7], 58% in experiment [8], 61% in experiment [9] and 56% in experiment [10].
For `CN1CCN(Cc2ccc(NC(=O)Nc3ccc(N(C)c4ccnc(Nc5ccc(CS(C)(=O)=O)cc5)n4)cc3)cc2)CC1.Cl` [GW827654], the “%Inh” value in [1] was determined as 13%; in experiment [2], 32%; in [3], 60%; in experiment [4] it was 61%; in [5] it was 31%; in [6], 32%. The “%Inh” value in [7] is 1%; in experiment [8], 25%; in experiment [9], 74%; in [10], 86%.
Consider `O=C(O)C(F)(F)F.O=c1[nH]ccc2nc(N[C@@H]3CCNC3)nc(Nc3cc(Cl)cc(Cl)c3)c12` [GSK2188764], for which the “%Inh” value is reported as 47% in [1]; 52% in experiment [2]; 87% in experiment [3]; 85% in experiment [4]; 41% in experiment [5]; 28% in [6]. Moreover, the “%Inh” value in [7] was determined as 79%; in experiment [8], 84%; in experiment [9] it was 88%; in experiment [10] it was 72%.
As to `Nc1cccc(-c2ccc3c(N)n[nH]c3c2)c1` [GSK2193613], the “%Inh” value in [1], in [2], in experiment [3], in [4], in experiment [5] and in [6] was 0% throughout. In addition, the “%Inh” value in [7] came to 53%; in experiment [8], 39%; in experiment [9], 0%; in experiment [10] it was 12%.
For the compound `CN(C)CCOc1ccc(-c2cc(-c3ccc(Cl)c(O)c3)c(-c3ccncc3)[nH]2)cc1.Cl.Cl` [SB-684387], the “%Inh” value in experiment [1] worked out at 29%; in experiment [2] it was 0%; in experiment [3], 14%; in [4], 14%; in [5], 0%; in [6] it was 52%. The “%Inh” value is recorded as 0% in experiment [7], 35% in [8], 5% in experiment [9] and 10% in [10].
Take `COc1cccc(C2=C(Nc3cccc(O)c3)C(=O)NC2=O)c1` [SB-390771]: the “%Inh” value in experiment [1] is reported as 0%; in experiment [2], 0%; in experiment [3], 0%; in [4], 1%; in experiment [5], 8%; in [6] it was 4%. Moreover, the “%Inh” value in experiment [7], in experiment [8], in experiment [9] and in experiment [10] was 0% throughout.
For `c1ccc(Oc2ccc(Nc3ccnc4cc(-c5ccc(CN6CCCCC6)o5)ccc34)cc2)nc1` [GW567143], the “%Inh” value in experiment [1] came out at 0%; in [2], 0%; in [3], 0%; in [4], 0%; in experiment [5], 5%; in experiment [6], 0%. Besides, the “%Inh” value in [7] turned out to be 95.3%; in experiment [8] it was 97.1%; in [9], 0%; in experiment [10], 0%.
As for `COc1ccc(NC(=O)c2ccoc2)cc1-c1ccc(C(=O)NCC2CC2)cc1` [GW810437], the “%Inh” value amounted to 0% in experiment [1]; 17% in experiment [2]; 0% in experiment [3]; 47% in experiment [4]; 18% in [5]; 56% in experiment [6]. Further, the “%Inh” value in [7] turned out to be 13%; in [8], 24%; in [9], 36%; in experiment [10] it was 0%.
With `Fc1cc(Cl)ccc1Nc1ccnc2cc(-c3ccc(CN4CCSCC4)o3)ccc12` [GW560106], the “%Inh” value in experiment [1] stood at 0%; in experiment [2], 5%; in experiment [3], 0%; in experiment [4], 0%; in experiment [5] it was 21%; in experiment [6], 34%. For the same compound, the “%Inh” value in experiment [7] was 53%; in experiment [8], 35%; in [9] it was 0%; in experiment [10] it was 3%.
`CN(c1ccc(F)c(NC(=O)c2cccc(OC(C)(C)C#N)c2Cl)c1)c1ccc2nc(NC(=O)C3CC3)sc2n1`: the “%Inh” value in experiment [1] worked out at 0%; in experiment [2], 0%; in [3], 0%; in experiment [4], 0%; in experiment [5], 0%; in experiment [6], 40%. Further, the “%Inh” value in [7] is given as 61%; in experiment [8] it was 49%; in experiment [9], 0%; in [10], 26%.
Regarding `CN(c1ccc(NC(=O)Nc2cccc(Cl)c2)cc1)c1ccnc(N)n1.Cl` [GW830707], the “%Inh” value in experiment [1] is reported as 0%; in [2], 0%; in [3], 0%; in experiment [4], 43%; in experiment [5], 5%; in [6] it was 84%. The “%Inh” value in experiment [7] amounted to 16%; in experiment [8] it was 23%; in [9] it was 0%; in experiment [10], 0%.
In the case of `CC(C)NCC(Cc1ccccc1)NC(=O)c1cc(Br)c(-c2ccnc3[nH]ccc23)s1.Cl.Cl` (stereo not shown) [GSK1383281], the “%Inh” value was 0% in [1]; 11% in [2]; 31% in experiment [3]; 60% in [4]; 0% in [5]; 0% in [6]. Further, the “%Inh” value is reported as 0% in experiment [7], 0% in [8], 87% in [9] and 39% in experiment [10].
With `CN(C)CCNS(=O)(=O)c1ccc(-c2ccnc3[nH]ccc23)cc1` [GSK977620], the “%Inh” value was 0% in experiment [1]; 8% in experiment [2]; 31% in [3]; 13% in experiment [4]; 2% in [5]; 0% in experiment [6]. Besides, the “%Inh” value is reported as 0% in experiment [7], 0% in experiment [8], 10% in experiment [9] and 19% in experiment [10].
In the case of `Cc1cccc(Nc2nc(NCCN)ncc2C(N)=O)c1` [GSK1292139], the “%Inh” value came to 44% in experiment [1]; 0% in [2]; 39% in experiment [3]; 7% in experiment [4]; 0% in experiment [5]; 0% in experiment [6]. Also, the “%Inh” value in [7] is 0%; in experiment [8], 9%; in experiment [9], 94.9%; in [10] it was 55%.
Take `COc1cccc(CC(=O)N2CCc3cc(-c4cn(C)c5ncnc(N)c45)ccc32)c1` [GSK2608899]: the “%Inh” value in experiment [1] turned out to be 0%; in experiment [2], 0%; in experiment [3], 0%; in experiment [4], 7%; in experiment [5], 0%; in experiment [6], 0%. Further, the “%Inh” value in experiment [7] came to 39%; in experiment [8], 0%; in [9], 0%; in experiment [10], 53%.
`CC(=O)Nc1cn2nc(Oc3cccc(NC(=O)c4cccc(C(F)(F)F)c4)c3)ccc2n1`: the “%Inh” value worked out at 0% in experiment [1]; 0% in [2]; 0% in experiment [3]; 8% in experiment [4]; 20% in experiment [5]; 8% in [6]. For the same compound, the “%Inh” value is on record as 0% in experiment [7], 18% in experiment [8], 0% in [9] and 0% in experiment [10].
